Here are results for 12 sequences from the supplement of paper PMC3545927.

Some of the results follow. How many sequences the whole screen found active is unknown.

The assay deals with furin, P09958. In words: furin cleavage Z-score vs untreated control; higher = more cleavage, active = 3.5 or more, inactive = 1 or less, 8 variable residues between constant flanks. The procedure, abridged: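 Reactions of 0.01 ml ran for 7.5, 15 or 30 min in 50 mM HEPES pH 7.5 with CaCl2 and NaCl, at 1:10 enzyme:substrate. In them, purified furin acted on bead-held 8-mer peptides fused to a cDNA oligonucleotide. The cleavage Z-score was obtained by lowess-adjusting log sequencing counts of released DNA against furin-free reactions and scaling by median absolute deviation.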
furin, P09958, sequence (P09958 whole entry, the tested form may be a part): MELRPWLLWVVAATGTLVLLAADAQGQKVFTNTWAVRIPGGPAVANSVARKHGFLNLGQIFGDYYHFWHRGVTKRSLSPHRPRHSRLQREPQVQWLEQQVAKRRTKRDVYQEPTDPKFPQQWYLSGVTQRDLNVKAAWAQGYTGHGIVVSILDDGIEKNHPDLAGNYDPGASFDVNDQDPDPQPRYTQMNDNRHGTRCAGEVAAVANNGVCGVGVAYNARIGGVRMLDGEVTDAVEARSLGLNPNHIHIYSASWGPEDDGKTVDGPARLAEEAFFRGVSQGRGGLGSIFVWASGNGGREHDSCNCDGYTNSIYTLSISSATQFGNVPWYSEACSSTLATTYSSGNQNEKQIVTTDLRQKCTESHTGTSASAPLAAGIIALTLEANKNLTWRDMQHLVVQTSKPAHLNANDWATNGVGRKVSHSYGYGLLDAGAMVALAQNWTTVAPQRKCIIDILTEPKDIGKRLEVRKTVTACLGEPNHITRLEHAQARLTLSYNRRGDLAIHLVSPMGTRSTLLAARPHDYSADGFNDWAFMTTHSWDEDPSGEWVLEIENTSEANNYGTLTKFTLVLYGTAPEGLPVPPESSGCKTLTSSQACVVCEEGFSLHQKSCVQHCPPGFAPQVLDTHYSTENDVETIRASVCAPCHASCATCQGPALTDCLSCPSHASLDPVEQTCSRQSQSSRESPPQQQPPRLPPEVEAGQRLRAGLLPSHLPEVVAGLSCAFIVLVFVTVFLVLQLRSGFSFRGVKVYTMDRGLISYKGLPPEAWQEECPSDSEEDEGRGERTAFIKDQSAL

Regarding CAQCTTPCSGAGNASASA [HC1962], the “furin cleavage Z-score” value (7.5 min) is -0.946 (inactive), the “furin cleavage Z-score” value (15 min) was 0.921 (inactive) and the “furin cleavage Z-score” value (30 min) was -0.234 (inactive).
For CAYCTTPCSGAGNASASA [HC1949] the same measures were -0.657 (inactive), -1.14 (inactive) and -0.156 (inactive).
As to CASEECSQHLAGNASASA [HC1677], the “furin cleavage Z-score” value reads like this: (7.5 min) 1.1; (15 min) 1.14; (30 min) 0.289 (inactive).
Regarding CAVPSRQSRAAGNASASA [FS-207], the “furin cleavage Z-score” value reads like this: (7.5 min) 7.32 (active); (15 min) 8.36 (active); (30 min) 8.3 (active).
In the same order, the values of CAVRSRMRRAAGNASASA [FS-1500] are 11 (active), 10.2 (active) and 8.12 (active).
Turning to CAGPLWILQAAGNASASA [HC609], the “furin cleavage Z-score” value was 1.21 (7.5 min), -0.216 (inactive) (15 min) and 0.172 (inactive) (30 min).
As to CALPSRQKKAAGNASASA [FS-1365], the “furin cleavage Z-score” value was 0.168 (inactive) (7.5 min), 0.828 (inactive) (15 min) and 1.92 (30 min).
For CACSFTTLPAAGNASASA [HC499] the same measures were -0.00686 (inactive), 0.0583 (inactive) and 0.931 (inactive).
For the sequence CAPSFRDRRAAGNASASA [FS-1244], the “furin cleavage Z-score” value (7.5 min) is 9.04 (active), the “furin cleavage Z-score” value (15 min) is 11.1 (active) and the “furin cleavage Z-score” value (30 min) is 9 (active).
For the sequence CAVRSRHLRAAGNASASA [FS-632], the “furin cleavage Z-score” value runs as follows: (7.5 min) 9.71 (active); (15 min) 9.82 (active); (30 min) 8.62 (active).
Consider CAMEEISQHLAGNASASA [HC5], for which the “furin cleavage Z-score” value (7.5 min) turned out to be 1.45, the “furin cleavage Z-score” value (15 min) is 0.702 (inactive) and the “furin cleavage Z-score” value (30 min) is -0.262 (inactive).
For the sequence CAHLHAPTGSAGNASASA [HC774], the “furin cleavage Z-score” value was -0.0824 (inactive) (7.5 min), 0.739 (inactive) (15 min) and 0.623 (inactive) (30 min).
